Our source for the outcome and AC50 values is PubChem BioAssay (EPA / NIEHS).

Records with an inconclusive call do not appear. Activity calls are given as the source filed them. The calls were made as follows, unless noted: active = hit-call score of the fitted dose curve at least 0.9, where 1 is the maximum; inactive = score below 0.9.

The nature of assay [1]: ATG_Oct_MLP_CIS: Attagene CIS-FACTORIAL HepG2 Assay for human Octamer-Binding Transcription Factor (Oct) (AID 2282993). The following applies: HepG2 Attagene cis-factorial Oct reporter, mRNA; actives raise or lower the signal. An outline of the steps:
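HepG2, transient MRTU transfection, cis promoter elements; 24 h dosing; RT-PCR/CE fluorescence read-out of reporter mRNA; fit both directions vs DMSO.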

Assay [2] has as its target Cellular tumor antigen p53 (Homo sapiens) (UniProt P04637). Description: ATG_p53_CIS: Attagene CIS-FACTORIAL HepG2 Assay for human p53 Transcription Factor (AID 2282994). The following applies: HepG2 p53 cis-element reporter, Attagene mRNA; actives raise or lower the signal. An outline of the steps: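 HepG2, transient MRTU transfection (cis promoter elements, endogenous TFs); 24 h dosing; RNA isolation, RT-PCR, 6-FAM primer extension, HpaI digest, CE fluorescence; bidirectional fit vs DMSO.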

Assay [3] is described as follows: BSK_3C_TissueFactor: BioMAP Diversity Plus: 3C Assay for Tissue Factor Biomarker Activity (AID 2282997). As to conditions: BioMAP 3C HUVEC, tissue factor biomarker readout; actives raise or lower the signal. An outline of the steps:
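HUVEC were treated 24 h, then surface tissue factor measured by ELISA and fitted bidirectionally against DMSO. Parallel SRB total-protein staining assessed overt cytotoxicity at the same time point.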

Assay [4] can be described thus: BSK_3C_uPAR: BioMAP Diversity Plus: 3C Assay for Urokinase-type plasminogen activator receptor (uPAR) Biomarker Activity (AID 2282998). The following applies: BioMAP 3C HUVEC, uPAR biomarker ELISA; actives raise or lower the signal. An outline of the steps: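 A multiplexed primary-cell system built on human umbilical vein endothelium was used, with chemical present for 24 h before reading. Cell-surface uPAR was detected by ELISA; signal change in either direction counted against DMSO.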

Assay [5] in a line: BSK_3C_VCAM1: BioMAP Diversity Plus: 3C Assay for Vascular cell adhesion molecule 1 (VCAM1) Biomarker Activity (AID 2282999). The following applies: BioMAP 3C HUVEC, VCAM1 ELISA, cytokine-stimulated; actives raise or lower the signal. The essentials: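 Human umbilical vein endothelial cells were dosed with compound for 24 h, after which cell-surface VCAM-1 was quantified by ELISA. Bidirectional curve fitting used DMSO as negative control and activity baseline.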

Assay [6] can be described thus: BSK_4H_Eotaxin3: BioMAP Diversity Plus: 4H Assay for Eotaxin 3 Biomarker Activity (AID 2283000).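 As to outcome: CCL26 protein level quantified by ELISA in parallel with SRB cytotoxicity check.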 The following applies: primary human endothelial cells (HUVEC); actives raise or lower the signal. The essentials:
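Eotaxin-3 (CCL26) levels were measured by ELISA in HUVEC primary cultures 24 h post-dosing. Gain or loss of signal was fitted in both directions, with DMSO serving as baseline and negative control.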

The target of assay [7] is human Peroxisome Proliferator-activated Receptor alpha (PPARa), PPARA (gene 5465) (UniProt Q07869). Description: ATG_PPARa_TRANS: Attagene TRANS-FACTORIAL HepG2 Assay for human Peroxisome Proliferator-activated Receptor alpha (PPARa) (AID 2283001; active = hit-call score of the fitted dose curve at least 0.9, where 1 is the maximum). The essentials: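 Gain-of-signal endpoint: reporter mRNA induction relative to DMSO, detected by fluorescent RT-PCR and capillary electrophoresis. HepG2 cells transiently carried GAL4-UAS-driven reporter units plus NR-Gal4 fusion; exposure lasted 24 h.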

Read-out in assay [8]: Intercellular Adhesion Molecule 1 (ICAM1), ICAM1 (gene 3383)
Description: BSK_3C_ICAM1: BioMAP Diversity Plus: 3C Assay for Intercellular Adhesion Molecule 1 (ICAM1) Biomarker Activity (AID 2283003). The following applies: primary human endothelial cells (HUVEC); actives raise or lower the signal. The essentials:
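HUVEC primary cells stimulated under 3C conditions; ICAM1 measured by ELISA 24 h after compound dosing. Curves fitted bidirectionally against the DMSO baseline. Overt cytotoxicity checked by SRB staining of parallel cultures.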

Assay [9] concerns the target human Retinoic Acid Receptor beta (RARb), RARB (gene 5915) (UniProt P10826). Description: ATG_RARb_TRANS: Attagene TRANS-FACTORIAL HepG2 Assay for human Retinoic Acid Receptor beta (AID 2283004; active = hit-call score of the fitted dose curve at least 0.9, where 1 is the maximum). The essentials:
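HepG2 cells were transiently transfected with GAL4-UAS reporter units that report activity of exogenous chimeric NR-Gal4 proteins, then exposed to compound for 24 h. Reporter mRNA was quantified by RT-PCR with capillary electrophoresis fluorescence, as gain of signal over DMSO.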

A short description of assay [10]: BSK_3C_Proliferation: Cell Proliferation Assessment in the BioMAP Diversity Plus: 3C Assay (AID 2283006).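 As to AC50: potency may reflect either rise or fall in cell number versus DMSO.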 The following applies: primary human endothelial cells (HUVEC). The essentials:
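Subconfluent HUVEC (3C system) cultured with chemical; relative cell number read at 48 h by sulforhodamine B total-protein staining (0.1% SRB after 10% TCA fixation, 560 nm). Bidirectional fit relative to DMSO.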

The target of assay [11] is human RAR-related Orphan Receptor beta (RORb), RORB (gene 6096) (UniProt Q92753). Description: ATG_RORb_TRANS: Attagene TRANS-FACTORIAL HepG2 Assay for human RAR-related Orphan Receptor beta (RORb) (AID 2283010; active = hit-call score of the fitted dose curve at least 0.9, where 1 is the maximum). The essentials: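 HepG2 cells transiently transfected with GAL4-UAS reporter units expressing chimeric NR-Gal4 protein; reporter mRNA measured 24 h after dosing by RT-PCR, 6-FAM labelling and capillary electrophoresis. Gain-of-signal fitted relative to DMSO baseline.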

The target of assay [12] is human RAR-related Orphan Receptor gamma (RORg), RORC (gene 6097) (UniProt P51449). Description: ATG_RORg_TRANS: Attagene TRANS-FACTORIAL HepG2 Assay for human RAR-related Orphan Receptor gamma (RORg) (AID 2283011; active = hit-call score of the fitted dose curve at least 0.9, where 1 is the maximum). An outline of the steps:
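HepG2 cells transiently transfected with GAL4-UAS reporter units and chimeric RORg-Gal4 construct; after 24 h chemical exposure, reporter mRNA measured by RT-PCR with fluorescent capillary electrophoresis, gain of signal fitted against DMSO.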

Read-out in assay [13]: E-selectin (Homo sapiens) (UniProt P16581)
As to the kind of experiment: BSK_3C_Eselectin: BioMAP Diversity Plus: 3C Assay for Eselectin Biomarker Activity (AID 2283015).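 Also: cell surface E-selectin protein quantified by ELISA 24 h after dosing.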 The following applies: primary human endothelial cells (HUVEC); actives raise or lower the signal. The essentials: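 Primary human umbilical vein endothelial cells (3C system), read 24 h after compound addition; E-selectin measured by ELISA. Bidirectional curve fitting against DMSO baseline; cytotoxicity by parallel SRB total-protein staining.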

Read-out in assay [14]: Interleukin-1 alpha (IL1a), IL1A (gene 3552)
As to the kind of experiment: BSK_BE3C_IL1a: BioMAP Diversity Plus: BE3C Assay for Interleukin-1 alpha (IL1a) Biomarker Activity (AID 2283016). The following applies: primary human bronchial epithelial cells; actives raise or lower the signal. An outline of the steps:
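Human primary bronchial epithelial cells, 24 h chemical exposure; IL-1a quantified by ELISA, fitted bidirectionally against DMSO. Cytotoxicity assessed in parallel by SRB total-protein staining at the time of measurement.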

Assay [15] deals with Peroxisome proliferator-activated receptor gamma (Homo sapiens) (UniProt P37231). As to the kind of experiment: ATG_PPARg_TRANS: Attagene TRANS-FACTORIAL HepG2 Assay for human Peroxisome Proliferator-activated Receptor-gamma (PPARg) (AID 2283007; active = hit-call score of the fitted dose curve at least 0.9, where 1 is the maximum). The essentials:
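Twenty-four hours after chemical dosing of transiently transfected HepG2 cells, isolated RNA was converted to cDNA, reporter sequences amplified and 6-FAM-labelled, then HpaI-digested and analysed by capillary electrophoresis. Signal increase against DMSO was fitted.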

Assay [16] concerns the target Retinoic acid receptor RXR-alpha (Homo sapiens) (UniProt P19793). As to the kind of experiment: ATG_RXRa_TRANS: Attagene TRANS-FACTORIAL HepG2 Assay for human Retinoid X Receptor alpha (RXRa) (AID 2283012; active = hit-call score of the fitted dose curve at least 0.9, where 1 is the maximum). The essentials: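 HepG2 cells transiently transfected with GAL4-UAS reporter units and chimeric RXRa-Gal4 protein, treated 24 h. Reporter mRNA measured by RT-PCR, fluorescent labelling, HpaI digestion and capillary electrophoresis. Induction fitted against DMSO.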

For assay [17], the target named is human Retinoid X Receptor beta (RXRb), RXRB (gene 6257) (UniProt P28702). Description: ATG_RXRb_TRANS: Attagene TRANS-FACTORIAL HepG2 Assay for human Retinoid X Receptor beta (RXRb) (AID 2283013; active = hit-call score of the fitted dose curve at least 0.9, where 1 is the maximum). An outline of the steps:
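HepG2 cells were transiently transfected with multiplexed GAL4-UAS reporters and a chimeric RXRb-Gal4 construct, then exposed for 24 h. Reporter mRNA was quantified by RT-PCR, FAM labeling, HpaI digestion and capillary electrophoresis; gain of signal was scored against DMSO.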

Assay [18] addresses Nuclear receptor subfamily 1 group I member 2 (Homo sapiens) (UniProt O75469). As to the kind of experiment: ATG_PXR_TRANS: Attagene TRANS-FACTORIAL HepG2 Assay for human Pregnane X Receptor (PXR) (AID 2283008; active = hit-call score of the fitted dose curve at least 0.9, where 1 is the maximum). An outline of the steps: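 Read-out is fluorescence of labelled reporter cDNA fragments separated by capillary electrophoresis after RT-PCR and HpaI digestion. Source: HepG2 cells carrying PXR-GAL4/UAS reporter constructs, treated 24 h; activity fitted upward relative to DMSO.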

Assay [19] has as its target human Thyroid Receptor alpha (THRa1), THRA (gene 7067) (UniProt P10827). As to the kind of experiment: ATG_THRa1_TRANS: Attagene TRANS-FACTORIAL HepG2 Assay for human Thyroid Receptor alpha (THRa1) (AID 2283014; active = hit-call score of the fitted dose curve at least 0.9, where 1 is the maximum). The essentials:
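HepG2 cells transiently transfected with chimeric NR-Gal4 and GAL4-UAS reporter units, dosed 24 h. Reporter mRNA quantified by RT-PCR, fluorescent labeling, HpaI digestion and capillary electrophoresis; gain-of-signal fit versus DMSO.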

Chain of Cellular tumor antigen p53 (Homo sapiens) (P04637 whole entry, looked up): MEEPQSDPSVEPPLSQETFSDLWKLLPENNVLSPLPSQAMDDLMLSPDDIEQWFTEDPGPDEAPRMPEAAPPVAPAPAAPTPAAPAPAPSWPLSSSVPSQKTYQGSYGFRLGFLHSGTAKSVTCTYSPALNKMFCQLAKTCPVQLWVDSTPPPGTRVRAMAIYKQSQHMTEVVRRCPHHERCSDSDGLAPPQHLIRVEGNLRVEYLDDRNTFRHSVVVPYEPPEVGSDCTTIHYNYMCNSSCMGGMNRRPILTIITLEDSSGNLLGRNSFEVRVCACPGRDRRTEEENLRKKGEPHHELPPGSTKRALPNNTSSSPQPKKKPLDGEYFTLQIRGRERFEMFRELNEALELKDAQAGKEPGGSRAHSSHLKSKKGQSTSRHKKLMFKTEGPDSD
Chain of Retinoic acid receptor RXR-alpha (Homo sapiens) (P19793 whole entry, looked up, the tested form may be a part): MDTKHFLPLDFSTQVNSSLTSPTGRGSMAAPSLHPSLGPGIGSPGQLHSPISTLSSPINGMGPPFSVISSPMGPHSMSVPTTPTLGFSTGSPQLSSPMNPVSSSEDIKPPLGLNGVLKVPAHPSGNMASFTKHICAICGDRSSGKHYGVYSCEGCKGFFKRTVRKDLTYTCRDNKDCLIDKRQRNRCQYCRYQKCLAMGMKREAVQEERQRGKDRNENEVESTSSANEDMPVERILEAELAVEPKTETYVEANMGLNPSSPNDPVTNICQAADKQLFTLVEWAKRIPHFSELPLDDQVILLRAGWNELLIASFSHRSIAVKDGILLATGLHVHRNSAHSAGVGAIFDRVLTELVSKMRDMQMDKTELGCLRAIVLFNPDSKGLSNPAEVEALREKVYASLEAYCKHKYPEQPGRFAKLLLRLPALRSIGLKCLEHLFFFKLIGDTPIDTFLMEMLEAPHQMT
Chain of E-selectin (Homo sapiens) (P16581 whole entry, looked up): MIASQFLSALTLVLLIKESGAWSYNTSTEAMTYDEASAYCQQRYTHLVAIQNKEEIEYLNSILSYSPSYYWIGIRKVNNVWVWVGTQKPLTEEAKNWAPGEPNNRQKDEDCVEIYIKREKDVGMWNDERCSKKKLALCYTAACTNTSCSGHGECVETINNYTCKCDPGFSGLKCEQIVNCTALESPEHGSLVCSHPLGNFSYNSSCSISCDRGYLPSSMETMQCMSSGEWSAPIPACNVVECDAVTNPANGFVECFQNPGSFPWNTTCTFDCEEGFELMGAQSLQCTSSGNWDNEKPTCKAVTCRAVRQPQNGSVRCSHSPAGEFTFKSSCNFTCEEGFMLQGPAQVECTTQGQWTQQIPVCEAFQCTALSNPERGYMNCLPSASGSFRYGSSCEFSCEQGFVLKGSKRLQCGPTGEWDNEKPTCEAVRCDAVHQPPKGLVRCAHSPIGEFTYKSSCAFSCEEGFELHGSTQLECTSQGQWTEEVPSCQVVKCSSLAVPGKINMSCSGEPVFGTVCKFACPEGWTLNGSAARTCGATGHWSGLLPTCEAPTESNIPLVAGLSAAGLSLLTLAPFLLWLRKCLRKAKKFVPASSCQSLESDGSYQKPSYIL
Chain of human RAR-related Orphan Receptor beta (RORb), RORB (gene 6096) (Q92753 whole entry, looked up, the tested form may be a part): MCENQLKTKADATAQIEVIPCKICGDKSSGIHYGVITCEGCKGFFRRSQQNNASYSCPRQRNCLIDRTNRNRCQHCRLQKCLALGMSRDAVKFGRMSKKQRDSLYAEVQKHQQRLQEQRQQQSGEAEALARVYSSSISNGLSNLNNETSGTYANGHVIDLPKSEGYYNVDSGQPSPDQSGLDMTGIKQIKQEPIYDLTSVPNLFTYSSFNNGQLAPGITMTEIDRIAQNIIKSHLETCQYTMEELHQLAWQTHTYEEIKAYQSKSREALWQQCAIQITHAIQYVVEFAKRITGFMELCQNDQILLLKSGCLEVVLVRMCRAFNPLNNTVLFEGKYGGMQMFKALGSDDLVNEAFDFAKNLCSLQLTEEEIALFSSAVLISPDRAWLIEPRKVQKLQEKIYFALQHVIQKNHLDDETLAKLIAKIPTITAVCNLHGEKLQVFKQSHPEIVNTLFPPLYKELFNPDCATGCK
Chain of Peroxisome proliferator-activated receptor gamma (Homo sapiens) (P37231 whole entry, looked up): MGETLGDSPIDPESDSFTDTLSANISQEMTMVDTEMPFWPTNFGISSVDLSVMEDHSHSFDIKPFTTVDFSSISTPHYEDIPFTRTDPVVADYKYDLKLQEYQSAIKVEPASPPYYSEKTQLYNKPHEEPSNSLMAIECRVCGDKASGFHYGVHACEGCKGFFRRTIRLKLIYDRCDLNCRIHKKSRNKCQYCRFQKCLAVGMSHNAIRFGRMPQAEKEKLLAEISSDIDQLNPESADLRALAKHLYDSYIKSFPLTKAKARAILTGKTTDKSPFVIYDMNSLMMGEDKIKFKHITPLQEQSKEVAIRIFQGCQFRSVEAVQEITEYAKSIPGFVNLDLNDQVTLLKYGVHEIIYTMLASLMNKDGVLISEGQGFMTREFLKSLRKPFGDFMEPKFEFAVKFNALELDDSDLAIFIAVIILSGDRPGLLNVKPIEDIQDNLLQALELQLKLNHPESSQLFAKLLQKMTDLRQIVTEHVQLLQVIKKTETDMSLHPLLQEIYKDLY
Chain of human RAR-related Orphan Receptor gamma (RORg), RORC (gene 6097) (P51449 whole entry, looked up, the tested form may be a part): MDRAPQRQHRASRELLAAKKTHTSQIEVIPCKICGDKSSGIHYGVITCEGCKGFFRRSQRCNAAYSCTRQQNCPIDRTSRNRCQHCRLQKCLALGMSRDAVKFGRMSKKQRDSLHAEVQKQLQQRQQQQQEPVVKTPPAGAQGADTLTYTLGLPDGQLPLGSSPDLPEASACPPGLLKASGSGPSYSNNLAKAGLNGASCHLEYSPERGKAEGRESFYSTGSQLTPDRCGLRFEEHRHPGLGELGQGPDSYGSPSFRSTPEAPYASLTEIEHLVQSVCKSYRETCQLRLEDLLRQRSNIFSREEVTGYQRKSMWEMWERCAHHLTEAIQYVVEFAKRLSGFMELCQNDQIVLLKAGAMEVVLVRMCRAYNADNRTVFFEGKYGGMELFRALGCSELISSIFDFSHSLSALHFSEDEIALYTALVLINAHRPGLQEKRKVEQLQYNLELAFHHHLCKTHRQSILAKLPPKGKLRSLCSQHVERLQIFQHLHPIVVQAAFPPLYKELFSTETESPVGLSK
Chain of human Peroxisome Proliferator-activated Receptor alpha (PPARa), PPARA (gene 5465) (Q07869 whole entry, looked up, the tested form may be a part): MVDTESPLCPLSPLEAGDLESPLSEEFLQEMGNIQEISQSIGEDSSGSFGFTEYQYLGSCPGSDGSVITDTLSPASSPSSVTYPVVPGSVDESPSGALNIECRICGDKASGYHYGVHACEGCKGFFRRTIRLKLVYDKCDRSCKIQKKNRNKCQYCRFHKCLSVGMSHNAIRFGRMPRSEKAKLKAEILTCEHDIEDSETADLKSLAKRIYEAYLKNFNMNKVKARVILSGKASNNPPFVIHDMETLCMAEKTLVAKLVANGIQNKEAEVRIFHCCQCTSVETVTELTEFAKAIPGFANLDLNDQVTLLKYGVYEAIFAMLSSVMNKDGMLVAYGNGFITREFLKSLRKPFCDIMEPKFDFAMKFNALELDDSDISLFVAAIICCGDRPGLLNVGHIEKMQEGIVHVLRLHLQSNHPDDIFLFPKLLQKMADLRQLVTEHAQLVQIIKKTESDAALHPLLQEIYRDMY
Chain of human Retinoid X Receptor beta (RXRb), RXRB (gene 6257) (P28702 whole entry, looked up, the tested form may be a part): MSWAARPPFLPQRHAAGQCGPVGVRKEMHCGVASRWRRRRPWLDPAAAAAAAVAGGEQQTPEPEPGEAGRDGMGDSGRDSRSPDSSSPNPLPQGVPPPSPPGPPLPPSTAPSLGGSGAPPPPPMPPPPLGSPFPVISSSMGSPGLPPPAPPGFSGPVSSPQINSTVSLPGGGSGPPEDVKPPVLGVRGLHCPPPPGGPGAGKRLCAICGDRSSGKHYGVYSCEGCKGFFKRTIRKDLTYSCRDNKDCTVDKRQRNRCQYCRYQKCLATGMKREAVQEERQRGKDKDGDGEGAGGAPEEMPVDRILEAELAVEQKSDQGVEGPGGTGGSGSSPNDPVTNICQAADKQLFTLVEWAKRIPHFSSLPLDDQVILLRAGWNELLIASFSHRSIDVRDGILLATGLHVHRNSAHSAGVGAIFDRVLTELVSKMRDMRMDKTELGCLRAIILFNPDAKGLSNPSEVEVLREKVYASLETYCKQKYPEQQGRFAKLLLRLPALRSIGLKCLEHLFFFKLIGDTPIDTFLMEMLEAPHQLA
Chain of human Thyroid Receptor alpha (THRa1), THRA (gene 7067) (P10827 whole entry, looked up, the tested form may be a part): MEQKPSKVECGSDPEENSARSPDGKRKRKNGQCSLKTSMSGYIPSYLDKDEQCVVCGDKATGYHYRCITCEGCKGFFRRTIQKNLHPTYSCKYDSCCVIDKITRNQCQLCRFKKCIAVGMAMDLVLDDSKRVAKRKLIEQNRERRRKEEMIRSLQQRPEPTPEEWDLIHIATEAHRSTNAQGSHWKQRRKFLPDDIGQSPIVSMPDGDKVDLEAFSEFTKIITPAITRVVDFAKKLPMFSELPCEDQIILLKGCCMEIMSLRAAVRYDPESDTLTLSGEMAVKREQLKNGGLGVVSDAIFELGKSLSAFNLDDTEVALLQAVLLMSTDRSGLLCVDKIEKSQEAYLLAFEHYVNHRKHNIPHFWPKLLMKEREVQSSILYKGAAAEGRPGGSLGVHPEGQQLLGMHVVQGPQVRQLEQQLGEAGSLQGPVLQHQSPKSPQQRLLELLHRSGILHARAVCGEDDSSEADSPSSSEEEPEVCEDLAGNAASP
Chain of human Retinoic Acid Receptor beta (RARb), RARB (gene 5915) (P10826 whole entry, looked up, the tested form may be a part): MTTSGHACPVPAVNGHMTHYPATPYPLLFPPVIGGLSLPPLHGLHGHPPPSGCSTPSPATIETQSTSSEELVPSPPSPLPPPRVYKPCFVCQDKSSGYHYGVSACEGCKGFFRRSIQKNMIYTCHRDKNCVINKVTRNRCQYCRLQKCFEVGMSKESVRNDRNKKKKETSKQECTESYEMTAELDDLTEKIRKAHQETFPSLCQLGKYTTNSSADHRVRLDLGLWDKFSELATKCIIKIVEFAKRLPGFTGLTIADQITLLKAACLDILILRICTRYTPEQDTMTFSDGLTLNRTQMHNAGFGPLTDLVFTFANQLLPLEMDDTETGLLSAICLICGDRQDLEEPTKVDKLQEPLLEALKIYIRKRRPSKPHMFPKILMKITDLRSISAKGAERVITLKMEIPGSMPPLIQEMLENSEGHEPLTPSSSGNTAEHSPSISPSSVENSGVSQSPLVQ

Regarding `CC(C)c1cccc(C(C)C)c1NC(=O)NS(=O)(=O)c1cc(C(C)(C)O)co1`, the outcome in assay [1], in [2], in assay [3], in assay [4], in assay [5] and in assay [6] was inactive. Besides, the molecule was called inactive in assay [7], in assay [8], in assay [9], in [10], in assay [11] and in assay [12]. Also, the result in [13] and in assay [14] was inactive.
Turning to `CS(=O)(=O)c1ccc([C@@H](C[C@H]2CCC(=O)C2)C(=O)Nc2cnccn2)cc1Cl`, the result in assay [1], in assay [2], in assay [3], in [4], in [5] and in assay [6] was inactive. Moreover, the result in [7], in assay [8], in [10], in assay [15], in [11] and in assay [12] was inactive. Also, the call in assay [16], in assay [17], in [13] and in assay [14] was inactive.
For `OCC(CO)n1cnc(-c2ccc(F)cc2)c1-c1ccnc(Oc2ccccc2)n1`, the outcome in assay [1], in assay [2], in assay [3], in [4], in assay [5] and in [6] was inactive. Also, the result in assay [7], in assay [8], in assay [10], in assay [15], in assay [11] and in assay [14] was inactive.
With `COc1ccc(OC(F)(F)F)cc1CN[C@H]1CCCN[C@H]1c1ccccc1`, the molecule was called inactive in assay [1], in assay [5], in assay [7], in assay [8], in assay [16] and in [17]. The outcome in assay [14] was inactive. Besides, the AC50 is 2.91 µM (active) in [2]; 6.74 µM (active) in [3]; 20 µM (active) in assay [4]; 26.9 µM (active) in assay [6]; 28.2 µM (active) in [10]; 2.95 µM (active) in assay [18].
Consider `c1ccc2occc2c1`, for which the molecule was classed as inactive in assay [1], in assay [2], in assay [3], in [4], in assay [5] and in [6]. Also, the outcome in assay [7], in assay [8], in assay [10], in assay [12], in assay [19] and in assay [14] was inactive.
Regarding `CN(C)C(=O)NC1(c2ccccc2)CCN(CC[C@@]2(c3ccc(F)c(F)c3)CN(C(=O)c3ccccc3)CCO2)CC1`, the AC50 in [1] and in assay [2] was 100 µM (active) each time. For the same molecule, the outcome in assay [3], in assay [4], in assay [5], in assay [6], in [8] and in [10] was inactive. Besides, the call in assay [15], in assay [16], in assay [13] and in assay [14] was inactive.
In the case of `O=C(O)c1[nH]n(-c2ccc(S(=O)(=O)O)cc2)c(=O)c1N=Nc1ccc(S(=O)(=O)O)cc1`, the molecule was classed as inactive in [1], in [2], in assay [3], in [4], in assay [5] and in assay [6]. Also, the molecule was classed as inactive in [7], in [8], in assay [10], in [11] and in assay [14].
